Experimental data from PubChem BioAssay AID1456 (Vanderbilt High Throughput Screening Facility, 2008).
The campaign covered roughly 190,000 compounds. About 4,100 (2.2%) were called active. Only a selection was taken, and actives are over-represented in it overall. A number with no mark means an inactive call.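 Rule for the calls: active = thallium flux slope and its plate-corrected score both differing from the plate sample mean at a set confidence after two filtering rounds, in either direction; inactive = the rest.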

Each compound was assayed against Solute carrier family 12 member 5 (Homo sapiens) (UniProt Q9H2X9) (assay: modulation of human KCC2 ion transport – cell-based, HEK293 KCC2, FluoZin-2 fluorescence, MLSMR, primary screen (AID 1456;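 note: slope of fluorescence scaled to starting intensity during 10 to 20 s after thallium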)). Settings: KCC2 cells, thallium flux FluoZin-2 fluorescence; at 10 µM.
Sequence of Solute carrier family 12 member 5 (Homo sapiens) (Q9H2X9 whole entry, looked up): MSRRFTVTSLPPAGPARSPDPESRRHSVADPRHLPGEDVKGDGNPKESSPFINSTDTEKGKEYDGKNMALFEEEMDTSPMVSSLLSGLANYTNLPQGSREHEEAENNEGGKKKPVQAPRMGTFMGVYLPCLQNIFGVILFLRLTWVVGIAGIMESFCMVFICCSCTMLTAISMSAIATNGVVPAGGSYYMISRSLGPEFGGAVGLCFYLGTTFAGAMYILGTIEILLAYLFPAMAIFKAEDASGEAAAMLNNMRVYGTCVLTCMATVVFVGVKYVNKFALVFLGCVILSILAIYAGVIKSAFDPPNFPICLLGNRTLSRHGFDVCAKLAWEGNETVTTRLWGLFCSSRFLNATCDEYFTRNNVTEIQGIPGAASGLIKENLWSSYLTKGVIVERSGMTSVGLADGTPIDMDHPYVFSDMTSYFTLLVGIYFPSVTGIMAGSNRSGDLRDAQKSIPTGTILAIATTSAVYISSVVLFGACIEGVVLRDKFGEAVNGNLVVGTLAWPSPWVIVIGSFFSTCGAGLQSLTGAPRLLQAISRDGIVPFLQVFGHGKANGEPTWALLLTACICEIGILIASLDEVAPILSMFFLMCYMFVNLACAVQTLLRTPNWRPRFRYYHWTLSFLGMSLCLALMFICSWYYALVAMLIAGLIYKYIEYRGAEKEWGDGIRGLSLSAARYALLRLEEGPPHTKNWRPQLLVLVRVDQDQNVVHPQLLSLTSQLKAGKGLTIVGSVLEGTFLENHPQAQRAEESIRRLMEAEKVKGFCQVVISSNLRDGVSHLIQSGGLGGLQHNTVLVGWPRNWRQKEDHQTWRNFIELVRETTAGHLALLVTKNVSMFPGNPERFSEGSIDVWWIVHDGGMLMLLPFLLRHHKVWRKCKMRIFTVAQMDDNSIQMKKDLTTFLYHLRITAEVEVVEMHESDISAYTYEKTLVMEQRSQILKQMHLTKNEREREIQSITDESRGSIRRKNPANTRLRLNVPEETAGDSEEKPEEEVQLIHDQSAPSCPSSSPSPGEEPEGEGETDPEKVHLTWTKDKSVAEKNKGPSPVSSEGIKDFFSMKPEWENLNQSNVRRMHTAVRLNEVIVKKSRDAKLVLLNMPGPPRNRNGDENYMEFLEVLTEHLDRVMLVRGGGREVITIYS
With `O=C(CSC1c2ccccc2-c2ccccc21)N/N=C/c1ccccc1` the B-score of Tl+ flux slope (higher = more flux/activation; lower = inhibition) was 2.57 (active). In the case of `CCC1(C)CC(CCNCc2ccc(N(C)C)cc2)(c2ccc(F)cc2)CCO1` (stereo not given), the B-score of Tl+ flux slope (higher = more flux/activation; lower = inhibition) is reported as 1.55. `CCCCC(=O)N/N=C/c1c(O)n(-c2ccccc2)c(=O)[nH]c1=O` gave a B-score of Tl+ flux slope (higher = more flux/activation; lower = inhibition) of -0.272. With `COc1cc(-n2c(=S)[nH]c3ccc(C)cc3c2=O)c(Cl)cc1Cl` the B-score of Tl+ flux slope (higher = more flux/activation; lower = inhibition) was 69.6 (active). Work on `Cc1ccc(CN2CCCC(C(=O)c3ccc4c(c3)OCO4)C2)cc1C` (stereo not given) yielded a B-score of Tl+ flux slope (higher = more flux/activation; lower = inhibition) of -0.421. `CNC(=O)O/N=C(\N)Cc1csc2ccccc12` was tested, and the B-score of Tl+ flux slope (higher = more flux/activation; lower = inhibition) was 0.111. Work on `CSc1ccc(C(=O)C2CCCN(Cc3ccn[nH]3)C2)cc1` (stereo not given) yielded a B-score of Tl+ flux slope (higher = more flux/activation; lower = inhibition) of 0.628. With `c1cc2c(cc1[C@H]1OC[C@H]3[C@@H]1CO[C@@H]3c1ccc3c(c1)OCO3)OCO2` the B-score of Tl+ flux slope (higher = more flux/activation; lower = inhibition) was 0.711. For `COc1cccc(CN2CCCC(C(=O)c3ccccc3SC)C2)c1O` (stereo not given), the B-score of Tl+ flux slope (higher = more flux/activation; lower = inhibition) was -3.42. `COc1cc(OC)cc(C2(C#N)CCN(C)CC2)c1` showed a B-score of Tl+ flux slope (higher = more flux/activation; lower = inhibition) of -0.32.
